Laboratory results published in PubChem BioAssay (EPA / NIEHS).
The source made the active and inactive calls. How the source made its calls: active means hit-call score of the fitted dose curve at least 0.9, where 1 is the maximum; inactive means score below 0.9.

Legend:
Details in all cases: mRNA level, 48 h; actives raise or lower the signal
[1] = read-out: Forkhead box O3 (FOXO3), FOXO3 (gene 2309); assay: LTEA_HepaRG_FOXO3: Life Technologies and Expression Analysis (LTEA) Assay for Forkhead box O3 (FOXO3) using HepaRG (AID 2283459)
Outline: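 Differentiated human HepaRG cells, 48 h post-plating, exposed in duplicate for 48 h in serum-free induction medium; 8-point half-log series from 100 uM in 0.5% DMSO. FOXO3 mRNA by TaqMan qRT-PCR, normalized to ACTB/GAPDH/POLR2A; bidirectional fit versus DMSO.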

[2] = read-out: ABC Transporter (ABCB1), ABCB1 (gene 5243); assay: LTEA_HepaRG_ABCB1: Life Technologies and Expression Analysis (LTEA) Assay for ABC Transporter (ABCB1) using HepaRG (AID 2283460)
Outline: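 HepaRG cells exposed in duplicate for 48 h in serum-free induction medium to eight half-log concentrations up to 100 uM in 0.5% DMSO. ABCB1 mRNA quantified by qRT-PCR, normalised to ACTB, GAPDH and POLR2A; fitted bidirectionally versus DMSO.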

[3] = read-out: ABC Transporter (ABCC3), ABCC3 (gene 8714); assay: LTEA_HepaRG_ABCC3: Life Technologies and Expression Analysis (LTEA) Assay for ABC Transporter (ABCC3) using HepaRG (AID 2283462)
Outline: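 Transcriptional change of ABCC3 in HepaRG after 48 h treatment, determined by qRT-PCR normalized to endogenous controls. Concentrations spanned eight half-log steps to 100 uM in 0.5% DMSO.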

[4] = read-out: ABC Transporter (ABCB11), ABCB11 (gene 8647); assay: LTEA_HepaRG_ABCB11: Life Technologies and Expression Analysis (LTEA) Assay for ABC Transporter (ABCB11) using HepaRG (AID 2283463)
Outline: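 Differentiated human HepaRG cells in serum-free induction medium, dosed in duplicate for 48 h. Eight-point half-log series from 100 uM in 0.5% DMSO; ABCB11 mRNA by qRT-PCR, normalized to ACTB, GAPDH, POLR2A, fitted bidirectionally versus DMSO.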

[5] = read-out: ABC Transporter (ABCC2), ABCC2 (gene 1244); assay: LTEA_HepaRG_ABCC2: Life Technologies and Expression Analysis (LTEA) Assay for ABC Transporter (ABCC2) using HepaRG (AID 2283464)
Outline: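 After plating and 48 h culture, HepaRG medium is replaced with serum-free induction medium and chemicals are added (8 concentrations, max 100 uM, 0.5% DMSO) for 48 h. Total RNA then undergoes qRT-PCR for ABCC2 with housekeeping normalization.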

[6] = read-out: Broad substrate specificity ATP-binding cassette transporter ABCG2 (Homo sapiens) (UniProt Q9UNQ0); assay: LTEA_HepaRG_ABCG2: Life Technologies and Expression Analysis (LTEA) Assay for ABC Transporter (ABCG2) using HepaRG (AID 2283465)
Outline: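 Differentiated HepaRG cells were exposed for 48 h in serum-free induction medium to 8 half-log concentrations, top 100 uM, in 0.5% DMSO. ABCG2 mRNA was measured by qRT-PCR, normalized to ACTB, GAPDH and POLR2A, with bidirectional fitting versus DMSO.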

[7] = read-out: ATP-citrate lyase (ACLY), ACLY (gene 47); assay: LTEA_HepaRG_ACLY: Life Technologies and Expression Analysis (LTEA) Assay for ATP-citrate lyase (ACLY) using HepaRG (AID 2283466)
Outline: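 Differentiated HepaRG cells exposed 48 h in serum-free induction medium to eight half-log concentrations up to 100 uM in 0.5% DMSO, duplicates. Transcript measured by Fluidigm TaqMan qRT-PCR, normalized to ACTB, GAPDH, POLR2A; bidirectional fit versus DMSO.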

[8] = read-out: Alkaline Phosphatase, Placental (ALPP) gene, ALPP (gene 250); assay: LTEA_HepaRG_ALPP: Life Technologies and Expression Analysis (LTEA) Assay for Alkaline Phosphatase, Placental (ALPP) gene using HepaRG (AID 2283468)
Outline: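 Using human liver HepaRG cells, chemicals are tested in duplicate over 48 h at half-log concentrations topping at 100 uM; phenobarbital 1 mM serves as induction control. ALPP mRNA change by qRT-PCR, bidirectional fit against vehicle.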

[9] = read-out: Bcl-2 (BAD) gene, BAD (gene 572); assay: LTEA_HepaRG_BAD: Life Technologies and Expression Analysis (LTEA) Assay for Bcl-2 (BAD) gene using HepaRG (AID 2283469)
Outline: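 Differentiated HepaRG cells were exposed in duplicate in 0.5% DMSO for 48 h to eight-point half-log concentrations up to 100 uM. BAD mRNA was measured by Fluidigm TaqMan qRT-PCR, normalized to ACTB, GAPDH and POLR2A, and fitted bidirectionally against DMSO.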

[10] = read-out: Bcl-2 (BAX) gene, BAX (gene 581); assay: LTEA_HepaRG_BAX: Life Technologies and Expression Analysis (LTEA) Assay for Bcl-2 (BAX) gene using HepaRG (AID 2283470)
Outline: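 Differentiated human HepaRG cells, plated 48 h then switched to serum-free induction medium, were exposed 48 h to 8 half-log concentrations up to 100 uM in 0.5% DMSO; BAX mRNA measured by qRT-PCR, normalized to ACTB, GAPDH, POLR2A.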

[11] = read-out: adenosine kinase (ADK) gene, ADK (gene 132); assay: LTEA_HepaRG_ADK: Life Technologies and Expression Analysis (LTEA) Assay for adenosine kinase (ADK) gene using HepaRG (AID 2283471)
Outline: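 Read-out is ADK transcript level measured by qRT-PCR and normalised to three housekeeping genes. Cells are human HepaRG, dosed for 48 h at up to 100 uM in 0.5% DMSO. Gain or loss of signal is fitted against DMSO controls.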

[12] = read-out: Alpha-fetoprotein (AFP) gene, AFP (gene 174); assay: LTEA_HepaRG_AFP: Life Technologies and Expression Analysis (LTEA) Assay for Alpha-fetoprotein (AFP) gene using HepaRG (AID 2283472)
Outline: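 Human HepaRG cells plated 48 h, then switched to serum-free induction medium and exposed in duplicate for 48 h to 8-point half-log series from 100 uM in 0.5% DMSO. AFP mRNA by qRT-PCR, normalized to ACTB, GAPDH, POLR2A; bidirectional fit versus DMSO.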

[13] = read-out: BCL2L11 (gene 10018); assay: LTEA_HepaRG_BCL2L11: Life Technologies and Expression Analysis (LTEA) Assay for Bcl-2 (BCL2L11) gene using HepaRG (AID 2283473)
Outline: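 Human hepatic HepaRG cultures are treated 48 h with test chemicals (maximum 100 uM, 0.5% DMSO vehicle). Expression of BCL2L11 is measured by qRT-PCR against ACTB, GAPDH and POLR2A, with activity in either direction scored relative to vehicle.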

[14] = read-out: Apolipoprotein A-V (APOA5) gene, APOA5 (gene 116519); assay: LTEA_HepaRG_APOA5: Life Technologies and Expression Analysis (LTEA) Assay for Apolipoprotein A-V (APOA5) gene using HepaRG (AID 2283474)
Outline: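 Concentration-response of APOA5 expression in HepaRG: eight half-log doses to 100 uM, 48 h, qRT-PCR normalized to ACTB/GAPDH/POLR2A, bidirectional fitting with 0.5% DMSO as baseline.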

[15] = read-out: Apoptosis regulator Bcl-2 (Homo sapiens) (UniProt P10415); assay: LTEA_HepaRG_BCL2: Life Technologies and Expression Analysis (LTEA) Assay for Bcl-2 gene using HepaRG (AID 2283475)
Outline: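 Differentiated HepaRG cells in serum-free induction medium were exposed for 48 h to eight half-log concentrations up to 100 uM in 0.5% DMSO, in duplicate. BCL2 mRNA was quantified by TaqMan qRT-PCR normalised to ACTB, GAPDH and POLR2A, with bidirectional fitting versus DMSO.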

[16] = read-out: Bcl-2 (BID) gene, BID (gene 637); assay: LTEA_HepaRG_BID: Life Technologies and Expression Analysis (LTEA) Assay for Bcl-2 (BID) gene using HepaRG (AID 2283476)
Outline: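 Differentiated HepaRG cells in serum-free induction medium were exposed in duplicate for 48 h to eight half-log concentrations up to 100 uM in 0.5% DMSO. BID mRNA was quantified by qRT-PCR, normalized to ACTB, GAPDH and POLR2A.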

[17] = read-out: Caspase-3 (Homo sapiens) (UniProt P42574); assay: LTEA_HepaRG_CASP3: Life Technologies and Expression Analysis (LTEA) Assay for cysteine-aspartic acid protease (CASP3) using HepaRG (AID 2283477)
Outline: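 Transcript-level assay: CASP3 mRNA in human HepaRG after 48 h treatment, eight half-log concentrations from 100 uM in 0.5% DMSO, quantified by qRT-PCR.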

[18] = read-out: Cytochrome P450 (CYP24A1), CYP24A1 (gene 1591); assay: LTEA_HepaRG_CYP24A1: Life Technologies and Expression Analysis (LTEA) Assay for Cytochrome P450 (CYP24A1) using HepaRG (AID 2283478)
Outline: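 Gene expression of CYP24A1 by TaqMan qRT-PCR in HepaRG after 48 h treatment, highest concentration 100 uM; activity fitted in both directions relative to DMSO vehicle.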

Measured: outcome

Sequence of Caspase-3 (Homo sapiens) (P42574 whole entry, looked up): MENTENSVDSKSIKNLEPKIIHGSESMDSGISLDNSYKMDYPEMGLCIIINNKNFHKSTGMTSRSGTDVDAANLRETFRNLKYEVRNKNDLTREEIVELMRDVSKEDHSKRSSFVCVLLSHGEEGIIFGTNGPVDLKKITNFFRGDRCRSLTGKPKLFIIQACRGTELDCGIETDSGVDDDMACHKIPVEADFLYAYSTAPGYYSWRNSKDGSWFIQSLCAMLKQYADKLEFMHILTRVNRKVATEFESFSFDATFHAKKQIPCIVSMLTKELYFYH
Sequence of Apoptosis regulator Bcl-2 (Homo sapiens) (P10415 whole entry, looked up): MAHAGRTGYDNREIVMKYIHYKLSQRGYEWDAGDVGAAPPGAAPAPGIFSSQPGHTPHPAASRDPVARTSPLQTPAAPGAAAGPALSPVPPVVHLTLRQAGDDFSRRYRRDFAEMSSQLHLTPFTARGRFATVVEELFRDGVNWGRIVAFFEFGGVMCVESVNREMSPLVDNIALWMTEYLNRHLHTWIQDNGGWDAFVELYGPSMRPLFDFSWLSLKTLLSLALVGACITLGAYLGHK
Sequence of Broad substrate specificity ATP-binding cassette transporter ABCG2 (Homo sapiens) (Q9UNQ0 whole entry, looked up): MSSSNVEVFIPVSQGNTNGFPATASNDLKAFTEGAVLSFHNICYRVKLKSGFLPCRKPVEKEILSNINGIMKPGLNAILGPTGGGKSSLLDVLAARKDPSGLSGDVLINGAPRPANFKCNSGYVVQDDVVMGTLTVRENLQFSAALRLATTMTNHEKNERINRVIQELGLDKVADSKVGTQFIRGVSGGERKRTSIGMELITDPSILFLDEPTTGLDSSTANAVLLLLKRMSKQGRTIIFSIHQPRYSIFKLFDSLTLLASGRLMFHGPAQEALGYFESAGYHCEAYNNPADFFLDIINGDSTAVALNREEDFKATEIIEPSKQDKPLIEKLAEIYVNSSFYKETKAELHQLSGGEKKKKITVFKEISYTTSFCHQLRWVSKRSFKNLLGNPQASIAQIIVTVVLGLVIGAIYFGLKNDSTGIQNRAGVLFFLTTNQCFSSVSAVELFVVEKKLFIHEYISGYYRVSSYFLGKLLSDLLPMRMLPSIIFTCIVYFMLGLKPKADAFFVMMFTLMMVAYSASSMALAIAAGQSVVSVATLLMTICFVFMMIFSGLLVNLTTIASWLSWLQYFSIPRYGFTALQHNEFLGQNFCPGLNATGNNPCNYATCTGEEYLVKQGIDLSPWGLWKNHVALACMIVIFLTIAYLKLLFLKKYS

OCC1CO1 (stereo not given)
inactive: [1] | [2] | [3] | [4] | [5] | [6] | [7] | [8] | [9] | [10] | [11] | [12] | [13] | [14] | [15] | [16] | [17] | [18]

CC(C)(C)c1ccc(O)cc1
inactive: [1] | [3] | [5] | [6] | [7] | [8] | [9] | [10] | [11] | [12] | [13] | [14] | [15] | [16] | [17]

O=C(O)C(Cl)Cl
inactive: [1] | [2] | [3] | [4] | [5] | [6] | [7] | [8] | [9] | [10] | [11] | [12] | [13] | [14] | [15] | [16] | [17] | [18]

Cc1ccc([N+](=O)[O-])cc1C
inactive: [1] | [2] | [3] | [4] | [5] | [6] | [7] | [8] | [9] | [10] | [11] | [12] | [13] | [14] | [15] | [16] | [17] | [18]

O=[N+]([O-])c1ccccc1
inactive: [1] | [2] | [3] | [4] | [5] | [6] | [7] | [8] | [9] | [10] | [11] | [12] | [13] | [14] | [15] | [16] | [17] | [18]

Cc1cccc(N)c1
inactive: [1] | [2] | [3] | [4] | [5] | [6] | [7] | [8] | [9] | [10] | [11] | [12] | [13] | [14] | [15] | [16] | [17] | [18]
